Measured values as given in PubChem BioAssay (NCI).
Several values for one entry are separate records, joined by “and”; a condition that tells them apart may be missing. Identical values can stand only once. About 83,000 compounds went through this panel and 20% of them were active in at least one assay; those are over-represented in the sample as a whole.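 Negative percent growth values reflect cell death: -40 means 40% of the cells present at the start died, and -100 means all died.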 Activity calls are given as the source filed them. How the source made its calls: active means growth percent below 10; inactive means the rest.

Assays:
Assay in all cases: NCI-60 one-dose screen, 48 h (100 = growth as untreated, 0 = no growth, -100 = all killed)
Conditions in all cases: 10 µM unless noted
[1] = tested on: SR leukemia
[2] = tested on: RPMI-8226 leukemia
[3] = tested on: OVCAR-8 ovarian
[4] = tested on: OVCAR-5 ovarian
[5] = tested on: OVCAR-4 ovarian
[6] = tested on: SK-OV-3 ovarian
[7] = tested on: IGROV1 ovarian
[8] = tested on: OVCAR-3 ovarian
[9] = tested on: HS 578T breast
[10] = tested on: NCI/ADR-RES ovarian
[11] = tested on: MDA-MB-435 melanoma
[12] = tested on: SW-620 colon
[13] = tested on: MCF7 breast
[14] = tested on: HCT-116 colon
[15] = tested on: HCC-2998 colon
[16] = tested on: KM12 colon
[17] = tested on: T-47D breast
[18] = tested on: BT-549 breast

Measured: growth

COc1ccc(C(=O)CC(c2ccccc2)C(C#N)c2ccccc2)cc1 (configuration not stated)
inactive: [1] 73.8% | [2] 72.6% | [3] 86% | [4] 110% | [5] 88.8% | [6] 102% | [7] 102% | [8] 82.4% | [9] 86.4% | [10] 84.2% | [11] 78.9% | [12] 91.1% | [13] 93.4% | [14] 91.2% | [15] 99.1% | [16] 79.9%

CCCCCCCCCCCCCCCc1ccc(N)c(OC2OC(CO)C(O)C(O)C2O)c1 (configuration not stated)
active: [15] 9.53%
inactive: [1] 40.2% | [2] 28.7% | [3] 87.1% | [4] 65.8% | [5] 85.2% | [6] 149% | [8] 93.6% | [9] 103% | [10] 73% | [17] 104% | [18] 54.8% | [11] 99.6% | [12] 98.2% | [13] 93.7% | [14] 87.7% | [16] 100%

CC(C)NCC(O)c1ccc(O)c(O)c1 (configuration not stated)
inactive: [1] 87.9% and 95.3% | [2] 96.6% and 99.6% | [3] 94.8% and 131% and 91.7% | [4] 89.2% and 92.6% and 86.9% | [5] 107% and 110% and 97.1% | [6] 95.5% and 94.9% and 102% | [7] 96.4% and 101% | [8] 113% and 102% and 108% | [9] 112% and 96.6% and 109% | [10] 96.3% and 102% and 93.8% | [17] 98% and 90.5% and 102% | [18] 84.7% and 79.9% and 84% | [11] 104% and 105% and 101% | [12] 104% and 107% and 93% | [13] 100% and 85.1% and 109% | [15] 105% and 117% and 108% | [16] 106% and 105%

Cn1cnc([N+](=O)[O-])c1Sc1ncn[nH]1
inactive: [1] 126% | [3] 73.8% | [4] 116% | [5] 95.5% | [6] 115% | [7] 105% | [8] 119% | [9] 119% | [10] 119% | [17] 94.2% | [18] 101% | [11] 101% | [12] 106% | [13] 102% | [14] 101% | [16] 107%

O=C1C=C(Nc2ccccc2)c2ccccc2C1=O
inactive: [1] 84.5% | [2] 52.7% and 87.3% | [3] 31.7% and 94.3% | [4] 90.2% and 109% | [5] 44.4% and 82.5% | [6] 108% and 90.9% | [7] 65.5% and 85.3% | [9] 94.8% and 88.6% | [10] 25.1% and 91.4% | [17] 77.2% and 102% | [18] 84.3% and 100% | [12] 31.5% and 94% | [13] 12.9% and 78.4% | [15] 54.3% and 90.5% | [16] 65.6% and 84.4%
-88% (active) and 99% (inactive): [11]
6.63% (active) and 35.4% (inactive): [8]

CCCCNc1ccc(Nc2ccccc2)cc1
inactive: [1] 62.3% | [3] 74.2% | [4] 103% | [5] 39% | [7] 58.7% | [8] 66% | [9] 105% | [10] 86.4% | [17] 34% | [18] 49.7% | [11] 71.8% | [12] 84.3% | [13] 67.3% | [15] 92% | [16] 66%
active: [2] -25%

c1ccc(-c2nc3ccccc3s2)cc1
inactive: [1] 103% | [3] 88.3% | [4] 84.1% | [5] 101% | [7] 75.4% | [8] 105% | [9] 93% | [10] 96.1% | [18] 96.8% | [11] 110% | [12] 93.6% | [13] 80.3% | [15] 97.2% | [16] 95.4%

O=C(Cc1ccccc1)c1ccc(O)c(Cl)c1
inactive: [1] 10.2% | [3] 43.4% | [4] 65.6% | [5] 63.5% | [6] 101% | [7] 60.4% | [8] 12.4% | [9] 37.4% | [10] 28.5% | [17] 43.9% | [18] 45.3% | [11] 41.3% | [12] 22.1% | [13] 20.4% | [15] 43.4% | [16] 51.4%
active: [2] -6.77%

CC1CCC(C(C)C)C(NNC(N)=O)C1 (configuration not stated)
inactive: [1] 100% | [2] 98.5% | [3] 100% | [4] 131% | [5] 111% | [6] 109% | [7] 110% | [8] 103% | [9] 91.6% | [10] 105% | [11] 101% | [12] 98% | [13] 100% | [15] 91.8% | [16] 94%

CCc1cc(C)cc(O)c1
inactive: [1] 102% | [2] 106% | [3] 105% | [4] 106% | [5] 112% | [6] 102% | [7] 92% | [8] 126% | [9] 110% | [10] 111% | [17] 102% | [11] 113% | [12] 107% | [13] 98.3% | [14] 98.2% | [15] 104% | [16] 114%

N#CC(C#N)N=Nc1ccc(Cl)cc1
active: [17] -0.279%
inactive: [1] 53.7% | [3] 62.1% | [4] 72.6% | [5] 10.1% | [6] 45.8% | [7] 69.4% | [8] 15.2% | [9] 81.8% | [10] 72.2% | [18] 77.1% | [11] 79.6% | [12] 15% | [13] 27.3% | [14] 16.9% | [15] 75.3% | [16] 85.9%

OCCN1CCCCCCC1
inactive: [1] 109% | [2] 108% | [3] 101% | [4] 109% | [6] 103% | [7] 104% | [8] 111% | [9] 90.8% | [10] 102% | [17] 95.6% | [18] 98.2% | [11] 98.4% | [12] 108% | [13] 99% | [15] 100% | [16] 110%

Nc1ncnc2c1ncn2C1OC(COP(=O)(O)O)C(O)C1O (configuration not stated)
inactive: [1] 111% | [2] 106% | [3] 111% | [4] 108% | [5] 126% | [6] 114% | [8] 124% | [10] 109% | [17] 123% | [18] 113% | [13] 101% | [15] 104% | [16] 111%

CC(C)C(C)(C)c1ccc(O)cc1
inactive: [1] 97.8% | [2] 105% | [3] 106% | [4] 106% | [5] 108% | [6] 107% | [7] 111% | [8] 105% | [9] 114% | [10] 113% | [17] 101% | [18] 110% | [11] 106% | [12] 101% | [13] 109% | [15] 114% | [16] 107%

CC(=O)OCC1OC(OC(C)=O)C(OC(C)=O)C(OC(C)=O)C1OC(C)=O (configuration not stated)
inactive: [1] 98.1% and 93.6% | [2] 100% and 103% | [3] 97.5% and 99.7% | [4] 101% and 112% | [5] 97% and 104% | [6] 102% and 106% | [7] 108% and 105% | [8] 110% and 107% | [9] 132% and 101% | [10] 100% and 107% | [17] 97.7% and 101% | [18] 96.3% and 103% | [11] 105% and 107% | [12] 102% and 105% | [13] 99.8% and 91.9% | [15] 111% and 101% | [16] 109% and 100%
